IDE cell inh – human IDE inhibitors in live cells, primary screen, fluorescence polarization, HEK cells, FAbetaB substrate; FAbetaB cleavage; inhibition, % at 5.59 µM; 320,000 compounds, 0.41% hits; AID 434962, 2010;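 active = percent inhibition above the average of all tested compounds plus 3 SD, set per screening campaign, cut at about 16% in these data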;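 note: IDE supplied by intact live HEK cells; FP after avidin binding of uncleaved biotin substrate so inhibition keeps polarization high; 0% = DMSO wells and 100% = 60 µM reference IDE inhibitor Ii1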
PP5 inh – PP5 phosphatase inhibitors, primary screen, biochemical, fluorescence; Serine/threonine-protein phosphatase 5 (Homo sapiens), P53041; purified PP5c, OMFP substrate fluorescence; inhibition, % at 6.7 µM; 320,000 compounds, 0.18% hits; AID 1987, 2009;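 active = inhibition above the campaign's mean inhibition across all tested compounds plus 3 SD, cut at about 9.5% in these data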;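 note: 0% = DMSO only and 100% = 100 µM cantharidin control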
Target sequence (P53041 whole entry, looked up): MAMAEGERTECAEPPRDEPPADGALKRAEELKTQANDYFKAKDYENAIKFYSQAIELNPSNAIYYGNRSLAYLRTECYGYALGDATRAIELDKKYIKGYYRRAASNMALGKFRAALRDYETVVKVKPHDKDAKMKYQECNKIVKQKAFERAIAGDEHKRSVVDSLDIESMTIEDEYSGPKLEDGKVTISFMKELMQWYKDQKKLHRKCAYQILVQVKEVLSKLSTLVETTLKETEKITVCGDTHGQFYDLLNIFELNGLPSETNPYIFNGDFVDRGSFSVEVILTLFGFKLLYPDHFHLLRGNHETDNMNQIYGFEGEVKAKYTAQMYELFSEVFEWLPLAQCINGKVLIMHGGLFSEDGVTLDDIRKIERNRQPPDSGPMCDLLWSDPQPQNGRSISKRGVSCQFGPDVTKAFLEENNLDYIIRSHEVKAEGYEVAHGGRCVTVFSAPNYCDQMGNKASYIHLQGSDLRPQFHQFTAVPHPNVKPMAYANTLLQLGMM
IDE cell activ – human IDE activators in live cells, primary screen, fluorescence polarization, HEK cells, FAbeta-B substrate. 340,000 compounds, 0.073% hits. FAbeta-B cleavage; 0% vehicle, 100% cell-free pure enzyme wells. activation, % at 5.96 µM;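 active = activation above the mean of all tested compounds plus 3 SD, set per screening campaign, cut at about 17% in these data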
PP1 counter – PP1-alpha phosphatase inhibitors, primary screen, counter-screen for PP5 inhibitor project, biochemical, fluorescence, OMFP substrate, single point | Serine/threonine-protein phosphatase PP1-alpha catalytic subunit (Homo sapiens), P62136 | purified PP1alpha | inhibition, % at 6.7 µM | 320,000 compounds, 0.9% hits | AID 2235, 2010;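 active = inhibition above the mean inhibition of all tested compounds plus 3 SD, computed separately for each screening campaign, cut at about 15% in these data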
Exocytosis inh – LAMP-1 surface exposure blockers, TALL-104 cells – cell-based, flow cytometry, MLPCN library, primary screen; inhibition, % at 10 µM; 360,000 compounds, 0.66% hits; AID 651702, 2012; TALL-104 LAMP-1 surface exposure; cells stimulated with thapsigargin and PMA;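 active = inhibition above about 55%, limit read from the data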
SKKanGAS inh – S. pyogenes SKKanGAS growth inhibitors in kanamycin, primary screen, streptokinase expression inhibitor project, SKKanGAS strain, BacTiter-Glo luminescence. 6 h. inhibition, % at 7.5 µM. 300,000 compounds, 1.3% hits. AID 1662, 2009;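 active = mean replicate score, as percent of positive control median, at least 50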;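 note: strain carries kanamycin resistance gene driven by streptokinase promoter and grows in 40 µg/ml kanamycin; loss of luminescence reflects streptokinase promoter inhibition or plain growth inhibition; 0% = median of DMSO wells and 100% = positive control at its reference dose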
PP5 conf – PP5 phosphatase inhibitors, confirmation, biochemical, fluorescence, human; inhibition, % at 6.7 µM; 460 compounds, 22% hits; Purified PP5, fluorogenic phosphatase substrate; shares compounds with PP5 inh; in the data active = inhibition above about 9.5%
PP1 counter 3x – PP1 phosphatase inhibitors, counter-screen for PP5 inhibitor project, biochemical, fluorescence, triplicate; inhibition, % at 6.7 µM; 460 compounds, 4% hits; shares compounds with PP5 inh; PP1 enzyme, fluorescent phosphatase substrate; AID 2355, 2010; in the data active = inhibition above about 16%
The depositor's hits bear a star; nt = no result shown. An excerpt weighted towards active compounds, which were near 2.8% of everything screened.

SMILES	IDE cell inh	PP5 inh	IDE cell activ	PP1 counter	Exocytosis inh	SKKanGAS inh	others
COc1ccc(Cn2c(N)c(C(=O)NCc3ccco3)c3nc4ccccc4nc32)cc1OC	0.3	11.7*	-2.5	6.6	2.5	nt	PP5 conf=44.3*;PP1 counter 3x=10.0
O=C1C(=O)c2ccccc2-c2ccccc21	1.4	4.3	-3.4	40.0*	84.7*	86.0*
O=C1C(=O)c2cccc3cccc1c23	12.3	1.7	-6.1	-1.2	1.6	-1.5
CC(C)(C)c1ccc(CSc2cnn(C(C)(C)C)c(=O)c2Cl)cc1	-0.7	2.0	1.2	-0.8	-15.9	59.4*
O=C(COC(=O)c1cc(Br)cc(Br)c1O)NC12CC3CC(CC(C3)C1)C2	nt	nt	nt	nt	9.2	nt
CC(C)(C)C(=O)N1Cc2cc(N3CCCCC3)ccc2-n2nncc2C1	nt	nt	nt	nt	-1.0	nt
COc1ccc(/C=C/C(=O)c2c(O)n(CCC3=CCCCC3)c(=O)[nH]c2=O)cc1	4.2	-0.1	8.2	-0.9	-1.1	57.9*
O=c1[nH]c(=S)n(CCC2=CCCCC2)c(O)c1C=NCc1cccnc1	4.0	2.6	-1.3	-3.9	9.9	-7.3
CCOC(=O)C1(CCOc2ccccc2)CCN(Cc2cccc(O)c2)CC1	0.5	-1.4	2.8	2.4	90.5*	-8.5
CCOC(=O)c1cccc(C2=C(CNC(=O)c3nccs3)[C@H]3CC[C@@H](C2)N3Cc2ccccc2)c1	nt	nt	nt	nt	-0.9	nt
O=C(/C=C/c1ccc2c(c1)OCO2)c1c(O)n(CCC2=CCCCC2)c(=O)[nH]c1=O	5.1	1.2	1.7	3.2	0.8	nt
Cc1cccc(C)c1-n1nnnc1C(CCc1ccccc1)N1CCC2(CC1)C(=O)NCN2c1ccccc1 (stereo not drawn)	nt	nt	nt	nt	8.8	nt
CC(C)(C)n1nnnc1C(CCc1ccccc1)N1CCC2(CC1)C(=O)NCN2c1ccccc1 (stereo not drawn)	nt	nt	nt	nt	2.8	nt
O=C(N/N=C/c1c(O)n(CCC2=CCCCC2)c(=S)[nH]c1=O)c1ccccc1	0.1	-1.0	7.4	14.2	-0.2	97.2*
CCCCCCC(C)(C)c1ccc([C@@H]2C[C@H](O)CC[C@H]2CCCO)c(O)c1	0.9	10.4*	12.2	-0.5	13.1	nt	PP5 conf=3.6;PP1 counter 3x=4.5
CCC(C)/C=C(C)/C=C/C1=CC2=C(Cl)C(=O)C(C)(OC(C)=O)C(=O)C2=CO1 (stereo not drawn)	-4.0	12.2*	2.5	0.6	1.3	23.5	PP5 conf=7.4;PP1 counter 3x=6.2
COC(=O)C1(F)C(=O)NC(=O)NC1O (stereo not drawn)	nt	nt	nt	nt	-7.3	nt
Cc1c(CCC(=O)N2C[C@H]3C[C@@H](C2)c2cccc(=O)n2C3)c(=O)oc2c(C)c(O)ccc12	nt	nt	nt	nt	4.2	nt
Clc1ccc(CO/N=C(\Cn2ccnc2)c2ccc(Cl)cc2Cl)c(Cl)c1	5.0	3.9	nt	32.9*	nt	96.5*
Cc1nc2ccccc2c(=O)n1-c1ccc(C(=O)O)cc1	4.2	1.7	17.6*	0.2	-3.0	-3.1
CCOC(=O)C1(CCOc2ccccc2)CCN(Cc2ccccc2OC)CC1	-1.6	0.9	-3.5	-2.8	34.2	-1.1
Nc1ccccc1N=Cc1c(O)n(CCC2=CCCCC2)c(=O)[nH]c1=O	-2.6	0.4	3.5	-1.8	-3.4	12.9
O=C(Nc1cc(Cl)cc(Cl)c1)N1Cc2ccccc2-n2nncc2C1	nt	nt	nt	nt	0.3	nt
O=C(N/N=C/c1c(O)n(CCC2=CCCCC2)c(=O)[nH]c1=O)c1ccccc1	1.0	4.1	8.1	13.5	-1.7	62.4*
COc1cc2cc(C(=O)N3CC(COS(C)(=O)=O)c4ccc(O)cc43)[nH]c2c(OC)c1OC (stereo not drawn)	nt	nt	-2.0	nt	11.8	nt

Screening results: PubChem BioAssay, several laboratories
